A short description of assay [1]: qHTS assay to identify small molecule antagonists of the retinoid acid receptor (RAR) signaling pathway - cell viability counter screen (AID 1159551). Also: nearly all actives have a fitted effect of over 35% in size. The method, boiled down:
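Seed C3RL4 cells; next day add compound, then retinol to 1 uM final; incubate 6 h at 37 C; add CellTiter-Glo; read luminescence after 30 min at RT.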

Assay [2] in a line: qHTS assay to identify small molecule antagonists of the retinoic acid receptor (RAR) signaling pathway (AID 1159552; also: nearly all actives have a fitted effect of over 50% in size). The gist of the method:
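RARE-luc C3RL4 cells; cpds + 1 uM (final) retinol, 6 hr, 37 C/5% CO2; luciferase reagent, 30 min RT, luminescence readout. Inhibitors of retinol-driven signal scored.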
On the technique in general: qHTS replaces the single test concentration by a dilution series.

A short description of assay [3]: qHTS assay to identify small molecule agonists of the retinoic acid receptor (RAR) signaling pathway (AID 1159553). To be noted: C3RL4 RARE luciferase reporter, agonist, 6 h; activation: at 73.3 µM (top of the series) unless noted. The gist of the method:
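Activation of retinol signaling was monitored via a RARE luciferase reporter in C3RL4 cells. After 6 hr compound treatment at 37 C, detection reagent was added for 30 min at room temperature before luminescence reading.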

Assay [4] in a line: qHTS assay to identify small molecule antagonists of the estrogen related receptor (ERR) signaling pathway from Tox21 library - cell viability counter screen (AID 1224834). Also: nearly all actives have a fitted effect of over 30% in size. Also: potency is read from the fitted curve at half-maximal effect. The method, boiled down: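 CellTiter-Fluor fluorescence measured; ERR cells; 17.5 h compound incubation at 37 C; 30 min reagent step.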
Assay [5] addresses Luciferin 4-monooxygenase (Photinus pyralis) (UniProt P08659). Nature of the assay: qHTS assay to identify small molecule inhibitors of firefly luciferase (AID 1224835). Also: nearly all actives have a fitted effect of over 25% in size. Also: potency is read from the fitted curve at half-maximal effect. The gist of the method:
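Biochemical qHTS: compounds run as interplate titrations against purified firefly enzyme, with D-luciferin and ATP each at its KM concentration. Light output recorded by CCD imaging.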

Assay [6] is described as follows: qHTS assay to identify small molecule agonists of the constitutive androstane receptor (CAR) signaling pathway - cell viability counter screen (AID 1224836). Also: nearly all actives have a fitted effect of over 45% in size. The method, boiled down: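 HepG2 cells stably carrying hCAR and a CYP2B6-2.2kb reporter were plated 4 h, then given compounds at 15 concentrations plus PK11195 (final 0.75 uM). After 23 h at 37 C, viability was read by CellTiter-Fluor fluorescence.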

A short description of assay [7]: qHTS assay to identify small molecule agonists of the RXR signaling pathway - cell viability counter screen (AID 1159529). Also: nearly all actives have a fitted effect of over 50% in size. Also: potency is read from the fitted curve at half-maximal effect. The method, boiled down: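 RXR-alpha-UAS-bla HEK 293T cells in medium with 2% charcoal-stripped FBS were preincubated 5 hr, then exposed to compounds for 16 hr at 37 C. Viability was read as CellTiter-Glo luminescence after 30 min at room temperature.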

The target of assay [8] is Retinoic acid receptor RXR-alpha (Homo sapiens) (UniProt P19793). The assay is described as follows: qHTS assay to identify small molecule agonists of the RXR signaling pathway (AID 1159527; calls by dose curve; also: nearly all actives have a fitted effect of over 35% in size). The gist of the method:
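GeneBLAzer RXR-alpha-UAS-bla HEK 293T cells in medium with 2% charcoal-stripped FBS, pre-incubated 5 hr at 37 C, then exposed to compounds 16 hr. Beta-lactamase reporter read by FRET substrate, 2 hr room temperature, 460/530 nm emission.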

Assay [9] can be described thus: qHTS assay to identify small molecule antagonists of the estrogen related receptor (ERR) signaling pathway - cell viability counter screen (AID 1224818). The gist of the method:
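In the same ERR cell assay, compound-treated wells (17.5 h, 37 C) were multiplexed with a fluorogenic viability reagent, CellTiter-Fluor, read after 30 min to flag cytotoxic substances.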

Assay [10] can be described thus: qHTS assay to identify small molecule antagonists of the estrogen related receptor signaling pathway with the pleiotropic PPARgamma coactivator (PGC) cell viability counter screen (AID 1224822). The gist of the method:
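Compounds in DMSO, with positive and negative controls, were applied to PGC/ERR cells (2,000/well) and left 17.5 h at 37 C before CellTiter-Fluor detection.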

Several values for one entry are separate records, joined by “and”; a condition that tells them apart may be missing. Equal entries are not always repeated. Results filed as inconclusive are left out. A structure can be active in one record and inactive in another. Activity calls are given as the source filed them. Unless noted, calls follow the shape of the dose curve; as a rule, active = well fitted curve in the direction sought with a large enough effect in the repeat runs; inconclusive = weak or mixed curves; inactive = no such curve, though single readings can be large; an effect the other way counts as inactive or inconclusive.

Chain of Luciferin 4-monooxygenase (Photinus pyralis) (P08659 whole entry, looked up): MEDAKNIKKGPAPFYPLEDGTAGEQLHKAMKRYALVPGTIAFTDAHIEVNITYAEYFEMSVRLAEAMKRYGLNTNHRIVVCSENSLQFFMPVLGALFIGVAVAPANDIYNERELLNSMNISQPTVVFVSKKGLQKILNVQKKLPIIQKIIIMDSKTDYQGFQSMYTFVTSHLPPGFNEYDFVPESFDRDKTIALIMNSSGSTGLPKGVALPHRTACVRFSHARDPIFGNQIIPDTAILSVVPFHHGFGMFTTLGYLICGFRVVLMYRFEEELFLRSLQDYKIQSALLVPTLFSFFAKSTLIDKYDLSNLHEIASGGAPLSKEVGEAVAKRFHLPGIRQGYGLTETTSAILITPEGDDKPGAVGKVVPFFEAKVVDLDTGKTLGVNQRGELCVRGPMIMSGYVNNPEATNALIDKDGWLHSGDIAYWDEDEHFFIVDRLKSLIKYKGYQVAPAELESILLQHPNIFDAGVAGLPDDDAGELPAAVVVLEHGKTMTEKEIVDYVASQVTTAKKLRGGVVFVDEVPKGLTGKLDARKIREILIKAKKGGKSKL
Chain of Retinoic acid receptor RXR-alpha (Homo sapiens) (P19793 whole entry, looked up): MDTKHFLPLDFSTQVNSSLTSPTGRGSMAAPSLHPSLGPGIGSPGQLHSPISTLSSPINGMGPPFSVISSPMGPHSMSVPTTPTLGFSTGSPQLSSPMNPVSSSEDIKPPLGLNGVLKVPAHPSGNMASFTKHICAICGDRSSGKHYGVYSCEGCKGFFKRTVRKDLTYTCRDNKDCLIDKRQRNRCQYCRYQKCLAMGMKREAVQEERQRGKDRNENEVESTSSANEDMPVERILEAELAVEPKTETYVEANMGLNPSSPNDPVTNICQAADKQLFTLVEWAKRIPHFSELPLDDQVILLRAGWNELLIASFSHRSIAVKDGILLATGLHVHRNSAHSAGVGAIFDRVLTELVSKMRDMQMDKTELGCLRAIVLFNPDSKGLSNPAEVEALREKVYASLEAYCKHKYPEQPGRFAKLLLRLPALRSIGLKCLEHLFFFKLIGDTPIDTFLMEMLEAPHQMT

For `COC(=O)c1ccccc1C(=O)OC`, the result in [1] was inactive. Moreover, the Potency result in assay [2], in [3], in assay [4], in assay [5] and in [6] was “inactive” throughout.
Consider `Cc1ccc(N)cc1N`, for which the outcome in [1] was inactive. Also, the Potency result in assay [4] is “inactive”.
`CCCC1COC(Cn2cncn2)(c2ccc(Cl)cc2Cl)O1` (stereo not drawn): the Potency entry in assay [7], in [2], in assay [3], in assay [5] and in [6] was “inactive” in each case. In assay [1], the call was inactive. Besides, in assay [4], the Potency is 49.4 µM (active) and 54.5 µM (active).
Turning to `CCN(CC)c1ccccc1`, the Potency result in [8], in [5] and in assay [6] was “inactive” each time. Moreover, the outcome in assay [1] was inactive.
Turning to `CCCN(CCC)c1c([N+](=O)[O-])cc(C(F)(F)F)cc1[N+](=O)[O-]`, in assay [1], the result was inactive. The Potency entry in assay [5] and in assay [6] was “inactive” in each case.
Take `Cc1ccc([N+](=O)[O-])cc1C`: the molecule was classed as inactive in assay [1]. Besides, the Potency result in [2], in assay [3], in [5] and in assay [6] was “inactive” in each case.
On to `Cc1cccc([N+](=O)[O-])c1`, for which the Potency entry in assay [7], in assay [3], in assay [4], in assay [5] and in assay [6] was “inactive” each time. The molecule was classed as inactive in assay [1].
For `ClCCBr`, the Potency entry in [8], in assay [5] and in assay [6] was “inactive” throughout. Besides, in assay [1], the result was inactive.
In the case of `C[C@]12CC[C@H]3[C@@H](CC[C@@]45O[C@@H]4C(O)=C(C#N)C[C@]35C)[C@@H]1CC[C@@H]2O`, the Potency entry in [7], in [4], in [5] and in assay [6] was “inactive” throughout. The molecule was called inactive in [1].
`CCNc1nc(NC(C)(C)C)nc(SC)n1`: in [7], the Potency result was “inactive and 49 µM (active)”. Besides, the molecule was called inactive in assay [1]. For the same molecule, the Potency result in assay [2], in assay [3], in assay [4] and in assay [5] was “inactive” in each case.
As for `c1ccc2c(c1)oc1ccccc12`, the Potency entry in assay [7] and in [6] was “inactive” each time. Also, in [1], the result was inactive.
Consider `O=C1CCCN1`, for which the Potency entry in assay [8], in assay [5] and in assay [6] was “inactive” each time. The result in [1] was inactive.
Consider `CCOP(=S)(OCC)Oc1cnc2ccccc2n1`, for which the Potency entry in assay [7], in assay [2], in [3], in [4], in assay [5] and in assay [6] was “inactive” each time. Further, the molecule was classed as inactive in [1].
Regarding `CC(C)(Cl)Cl`, the Potency entry in assay [8], in assay [2], in assay [3], in [5] and in assay [6] was “inactive” in each case. Moreover, the call in assay [1] was inactive.
Take `CCNc1nc(NC(C)C)nc(SC)n1`: the Potency result in assay [8], in [4] and in [5] was “inactive” throughout. For the same molecule, in assay [1], the molecule was classed as inactive.
Take `COc1ccc2c3c1O[C@H]1[C@@H](O)C=C[C@H]4[C@@H](C2)N(C)CC[C@@]341`: the Potency result in [8], in assay [5] and in assay [6] was “inactive” in each case. In addition, in assay [1], the molecule was classed as inactive.
Consider `Nc1ccc(Oc2ccc(N)cc2)cc1`, for which the Potency entry in assay [8], in assay [2], in [4] and in assay [6] was “inactive” in each case. Also, the call in assay [1] was inactive. The Potency result in assay [5] was “inactive and 63.3 µM (active)”.
Consider `Nc1c(Cl)c(Cl)nc(C(=O)O)c1Cl`, for which the call in assay [1] was inactive. Besides, the Potency result in [4] and in [5] was “inactive” throughout.
For the molecule `O=S(=O)(c1ccc(Cl)cc1)c1cc(Cl)c(Cl)cc1Cl`, the Potency result in assay [7], in assay [3] and in assay [5] was “inactive” each time. Moreover, the call in assay [1] was inactive.
On to `CCCCN(CC)C(=O)SCCC`, for which, in assay [1], the result was inactive. Besides, the Potency result in assay [2], in [3], in [5] and in assay [6] was “inactive” in each case.
With `CC1OC(C)OC(C)O1` (stereo not drawn), the Potency entry in assay [8], in [4], in assay [5] and in assay [6] was “inactive” in each case. Besides, the molecule was called inactive in assay [1].
`CCOC(=O)c1ccccc1C(=O)OCC`: the Potency result in [7], in assay [2], in [3], in assay [5] and in [6] was “inactive” in each case. For the same molecule, the call in [1] was inactive.
For the molecule `NCCc1ccc(O)cc1`, in assay [7], the Potency is 48.6 µM (active) and inactive. Further, the molecule was classed as inactive in assay [1], in assay [9] and in assay [10]. Also, the Potency entry in assay [2], in [3], in assay [4], in assay [5] and in assay [6] was “inactive” each time.
On to `COC(=O)NC(=S)Nc1ccccc1NC(=S)NC(=O)OC`, for which the Potency result in assay [8], in assay [4], in [5] and in assay [6] was “inactive” throughout. Also, in [1], the molecule was classed as inactive.
Consider `CNC(=O)Oc1ccccc1OC(C)C`, for which the Potency entry in assay [8], in assay [2], in assay [3], in [5] and in assay [6] was “inactive” throughout. Besides, the molecule was called inactive in [1].
`CCC(C)(CC)c1cc(NC(=O)c2c(OC)cccc2OC)on1`: the Potency entry in assay [7], in assay [2], in [3], in assay [5] and in assay [6] was “inactive” each time. For the same molecule, the call in [1] was inactive.
Turning to `O=C(O)c1ccccn1`, the Potency result in assay [8], in assay [5] and in [6] was “inactive” in each case. Further, the outcome in assay [1] was inactive.
Take `COC(=O)c1ccccc1N`: the Potency entry in [7], in assay [4], in [5] and in assay [6] was “inactive” in each case. In addition, the molecule was classed as inactive in assay [1].
On to `C1CN2CCN1CC2`, for which the Potency result in [7], in [2], in assay [3] and in assay [5] was “inactive” in each case. In addition, the result in assay [1] was inactive.
With `CC(Oc1ccc(Cl)cc1Cl)C(=O)O` (stereo not drawn), the Potency entry in assay [7], in assay [2], in assay [3], in assay [4], in assay [5] and in assay [6] was “inactive” throughout. Besides, the outcome in assay [1] was inactive.
Consider `O=c1n(Cl)c(=O)n(Cl)c(=O)n1Cl`, for which the Potency entry in assay [8], in assay [2], in [3], in assay [5] and in assay [6] was “inactive” in each case. Further, the molecule was called inactive in assay [1].
For `C=CCO`, the Potency entry in [8], in assay [4], in assay [5] and in assay [6] was “inactive” throughout. For the same molecule, the outcome in assay [1] was inactive.
Take `CC(C)=C[C@@H]1[C@@H](C(=O)OCc2coc(Cc3ccccc3)c2)C1(C)C`: in assay [1], the molecule was classed as inactive. The Potency entry in assay [2], in [3], in assay [5] and in assay [6] was “inactive” throughout.

Values taken from PubChem BioAssay (Tox21).
